# Screening data from PubChem.
# CSC inhib: cancer stem cell inhibition. cancer stem cell-like cells viability, luminescence. 300,000 compounds, 1.1% hits. inhibition, % at 7.5 µM; in the data active = inhibition above about 75%; inconclusive = no clear call, values can overlap the other calls; tested in HMLE shEcad cells
# Calb FLC: C. albicans growth modulation with fluconazole; C. albicans CaCi-2 (fluconazole-resistant clinical isolate) + fluconazole, Alamar Blue growth, 48 h; growth inhibition, % (concentration not given with the values); 300,000 compounds, 0.57% hits; AID 1979;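 active = growth inhibition above about 58% in most replicates, limit read from the data, passing the limit was not always enough; inconclusive = exactly half the replicates above a set limit; inactive = most replicates below a set limit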;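 also: all wells also contain fluconazole at 8 µg/ml as a sub-toxic cotreatment; 0% = median of DMSO wells and 100% = median of geldanamycin control wells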
# PP1 counter: blocks human PP1-alpha phosphatase, a PP5 counter-screen. 320,000 compounds, 0.9% hits. inhibition, % at 6.7 µM. P62136. purified PP1alpha, OMFP fluorescence;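 active = inhibition above the mean inhibition of all tested compounds plus 3 SD, computed separately for each screening campaign, cut at about 15% in these data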
# Beta cell apopt: beta cell apoptosis inhibition; INS-1E cytokine-induced death, ATP luminescence, 48 h; percent of positive-control rescue, neutral wells zero; protection from apoptosis, % (concentration not given with the values); 300,000 compounds, 0.8% hits; AID 435005;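 active = Every replicate reaches about 75%, or at least half do and their mean reaches it too, limit read from the data; inconclusive = At least half of replicates reach the limit but their mean does not; inactive = Under half of replicates reach the limit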;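 also: 0% = cytokine-treated negative control wells and 100% = positive control rescue; higher means more ATP so stronger rescue from cytokine killing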
# PP5 primary: inhibitors of human protein phosphatase 5 (PP5); purified PP5c, OMFP substrate fluorescence; inhibition, % at 6.7 µM; 320,000 compounds, 0.18% hits; AID 1987;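 active = inhibition above the campaign's mean inhibition across all tested compounds plus 3 SD, cut at about 9.5% in these data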;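 also: 0% = DMSO only and 100% = 100 µM cantharidin control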
# Mdm2 MdmX PPI: disrupts the human Mdm2-MdmX interaction. O15151+Q00987. SaOS-2 split-luciferase Mdm2/MdmX complementation, luminescence. inhibition, % at 8 µM. 330,000 compounds, 3% hits. AID 485346;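 active = inhibition of at least 50% at 8 µM in the primary screen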
# Target sequence (O15151 whole entry, looked up): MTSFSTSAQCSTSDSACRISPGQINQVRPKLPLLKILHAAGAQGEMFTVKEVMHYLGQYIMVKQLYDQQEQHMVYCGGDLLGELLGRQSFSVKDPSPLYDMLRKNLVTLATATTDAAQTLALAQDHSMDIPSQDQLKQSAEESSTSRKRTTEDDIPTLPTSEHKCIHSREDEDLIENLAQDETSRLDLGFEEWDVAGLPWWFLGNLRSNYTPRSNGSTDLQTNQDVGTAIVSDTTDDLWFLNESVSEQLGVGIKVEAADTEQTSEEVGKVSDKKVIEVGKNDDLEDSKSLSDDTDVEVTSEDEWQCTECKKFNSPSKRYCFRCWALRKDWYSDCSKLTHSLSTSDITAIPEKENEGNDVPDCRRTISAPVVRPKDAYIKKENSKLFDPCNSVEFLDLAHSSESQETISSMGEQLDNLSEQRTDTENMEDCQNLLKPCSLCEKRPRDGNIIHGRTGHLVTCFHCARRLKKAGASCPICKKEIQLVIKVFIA
# Target sequence (Q00987 whole entry, looked up): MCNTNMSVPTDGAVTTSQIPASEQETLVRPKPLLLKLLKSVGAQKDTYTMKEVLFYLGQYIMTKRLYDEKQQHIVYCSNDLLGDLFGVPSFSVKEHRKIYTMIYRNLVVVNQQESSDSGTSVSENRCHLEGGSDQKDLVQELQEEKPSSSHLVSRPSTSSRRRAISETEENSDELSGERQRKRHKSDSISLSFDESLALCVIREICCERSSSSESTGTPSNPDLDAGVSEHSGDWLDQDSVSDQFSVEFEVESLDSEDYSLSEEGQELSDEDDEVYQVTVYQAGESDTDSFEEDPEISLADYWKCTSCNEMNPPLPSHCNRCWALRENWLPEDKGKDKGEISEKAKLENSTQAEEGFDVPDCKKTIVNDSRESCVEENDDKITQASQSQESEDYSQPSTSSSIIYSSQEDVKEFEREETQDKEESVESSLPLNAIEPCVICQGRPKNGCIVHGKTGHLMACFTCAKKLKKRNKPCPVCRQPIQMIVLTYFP
# Mdm2 MdmX conf: human Mdm2/MdmX binding inhibition, confirmed; 10,000 compounds, 55% hits; AID 489028; shares compounds with Mdm2 MdmX PPI; inhibition, % at 8 µM; luminescent assay; in the data active = inhibition above about 40%
# FLuc counter: full-length luciferase inhibition in Mdm2/MdmX counter-screen; shares compounds with Mdm2 MdmX PPI; SaOS-2 full-length luciferase counterscreen, luminescence; inhibition, % at 8 µM; 6,200 compounds, 77% hits; AID 504607;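 active = mean inhibition at 8 µM reaching about 37%, which flags the compound as non-specific, limit read from the data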;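 also: p53-null SaOS-2 cells with luciferase driven by a doxycycline-inducible promoter; compound on cells about two nights before reading with doxycycline added after day one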
# The depositor's hits bear a star; ? = inconclusive; . = no result shown. Shown are actives, neighbours in structure and some others; about 4.9% of the full set was active somewhere.
SMILES,CSC inhib,Calb FLC,PP1 counter,Beta cell apopt,PP5 primary,Mdm2 MdmX PPI,Mdm2 MdmX conf,FLuc counter
Cc1ccc(-c2c3c(nc4sc(C(N)=O)c(N)c24)CCCC3)o1,-1,38,-2,-4,4,28,.,.
CCN1C(=NCc2cc(OC)c(OC)c(OC)c2)N[C@@H](c2ccccc2)C(C(=O)OC)=C1C,-8,.,.,-6,.,20,.,.
Cc1nnsc1C(=O)N/N=C/c1ccc(OC(F)(F)F)cc1,-4,1,-1,0,-2,-9,.,.
COc1cccc(C(=O)c2sc(NC(C)C)nc2N)c1,.,47,-1,-30,-2,76*,44*,111*
COc1ccc(-c2c(C#N)c(N)nc(Sc3ccc(Cl)cc3)c2C#N)cc1,17,-17,-1,36,2,33,.,.
CN1C(=O)/C(=C/c2cn(CC(=O)NCc3ccco3)c3ccccc23)NC1=S,-6,-1,2,-8,0,-6,.,.
O=c1c2ccccc2cnn1CCOc1ccccc1,20,-18,1,6,2,60*,69*,65*
N/C(=N\OC(=O)c1ccc2ccccc2c1)c1ccccc1Cl,-7,25,-5,-6,0,100*,68*,77*
CC(=O)Nc1ccc(S(=O)(=O)NCCCc2ccccc2)cc1,.,-21,-1,.,-2,28,.,.
CCN(CC)CCn1c2ccccc2c2nc3ccc([N+](=O)[O-])cc3cc21,40,4,-4,35,0,78*,77*,57*
COc1ccc(/C=C2/SC(=S)N(CCCC(=O)Nc3ccc(O)cc3)C2=O)cc1,32,-3,0,-13,1,88*,90*,56*
Cc1cccc(N(C)S(=O)(=O)c2ccc(-c3cnc(C4CC4)o3)cc2)c1,78*,4,4,54,0,74*,59*,103*
Cc1nnc(N2C(=O)C(=O)/C(=C(/O)c3ccc4c(c3)OCCO4)C2c2ccc(F)cc2)s1 (stereo not drawn),-7,0,-1,-7,-2,10,.,.
Cc1ccc(C)c(NC(=S)NNC(=O)c2csc(C)c2C)c1,-1,-5,-4,6,-1,-27,.,.
CC(C)N=C(NS(=O)(=O)c1ccccc1)C(Cl)(Cl)Cl,-2,-36,0,14,0,83*,60*,74*
CNC(=O)C1CCN(S(=O)(=O)c2c(C)noc2/C=C/c2ccc(OC)cc2)CC1,-4,-1,-2,-5,-1,-30,.,.
Cn1c(=O)c(C(=O)NCC2CCCO2)c(O)c2ccccc21 (stereo not drawn),3,29,-5,-2,-3,78*,45*,22
C=C(C)CNC(=S)NNC(=O)CCn1c2ccc(Cl)cc2c2cc(Cl)ccc21,102*,2,3,5,2,54*,18,.
CN1CCN(C(=O)c2ccc(COc3cc(Cl)ccc3Cl)o2)CC1,36,15,0,4,1,8,.,.
Cc1ccc(N2C(=O)CC(N3CCN/C3=C3\CC/C(=C\c4ccccc4)C3=O)C2=O)cc1 (stereo not drawn),-10,5,-1,-11,2,-11,.,.
COc1ccc2oc(=O)c(-c3csc(Nc4ccc(O)cc4)n3)cc2c1,3,-6,3,-6,2,54*,19,133*
O=c1c2ccccc2nc2sc(Nc3cccc(Cl)c3)nn12,-9,.,0,12,0,73*,-21,.
CN1CCN(CC(=O)c2cc(C(C)(C)C)c(O)c(C(C)(C)C)c2)CC1,1,9,-3,-4,1,-12,.,.
COc1ccc(CNCCC(c2ccc(OC(C)C)cc2)c2ccccc2OC)cc1OC (stereo not drawn),21,3,4,18,0,56*,40*,66*
COc1ccccc1N1CCN(C(=O)c2cc3c(C)nc4ccccc4c3o2)CC1,-12,-20,-7,37,2,54*,20,.
SMILES,CSC inhib,Calb FLC,PP1 counter,Beta cell apopt,PP5 primary,Mdm2 MdmX PPI,Mdm2 MdmX conf,FLuc counter
O=[N+]([O-])c1ccc2c(c1)/C(=N\O)c1ccccc1-2,14,-1,6,12,2,24,.,.
CCS(=O)(=O)c1nc2ccccc2n1Cc1ccccc1Cl,-2,16,3,-11,2,69*,35,.
CCOc1ccccc1CNC(=O)C1CCN(c2nnc(C)c3c(C)n(-c4ccc(C)cc4)nc23)CC1,18,-4,2,59,0,100*,76*,5
CC1CCc2sc(C(=O)N(C)CC(=O)Nc3ccc(N4CCOCC4)cc3)cc2C1 (stereo not drawn),-7,6,0,1,2,41,.,.
CCn1c(=O)c2sccc2n(Cc2cc(C(=O)OC)ccc2OC)c1=O,-14,2,-5,0,1,51*,8,.
COC(=O)c1ccc(COc2ccccc2/C=N/NS(=O)(=O)c2ccccc2)cc1,51,21,-5,2,4,52*,52*,115*
COc1cc(-c2nnc3n2N=C(c2ccccc2)CS3)cc(OC)c1OC,48,-8,-4,21,3,74*,69*,57*
FC(F)(F)c1ccc(CN2C[C@@H]3C(c4ccccc4)C4(c5cccnc5)CC3(C4)[C@H]2c2ccccc2)cc1 (stereo partly drawn),63,-14,1,13,0,25,.,.
CC1Cc2ccccc2N1S(=O)(=O)c1cccc(C(=O)NCc2ccccn2)c1 (stereo not drawn),-8,.,-3,0,1,-2,.,.
Cc1nnc2ccc(-c3cccc(NS(=O)(=O)c4ccccc4[N+](=O)[O-])c3)nn12,24,3,0,13,0,56*,55*,82*
C=C(C)C1CC=C(C)/C(=N/NC(=O)c2ccoc2C)C1 (stereo not drawn),-11,0,-2,5,1,-29,.,.
Oc1c(Cl)cc(Cl)cc1/C=N/Nc1ncc(Br)cn1,-2,3,-4,86*,3,67*,69*,23
Cc1ccc(Cl)cc1NC(=O)CC(O)(C(F)(F)F)C(F)(F)F,42,-38,-1,.,1,59*,28,.
COc1ccccc1CNC(=O)c1nccnc1CO,2,0,.,1,.,-22,.,.
Cc1ccc(OCCCC(=O)ON=C(N)c2ccccc2C)cc1,-13,.,-6,1,-2,32,.,.
CCCCN1C(=O)C(O)=C(C(C)=O)C1c1ccccc1 (stereo not drawn),.,2,-2,-1,-2,-2,.,.
CC1(C)C/C(=N\NC(=S)Nc2ccccc2F)c2cc(O)ccc2O1,57,15,-5,9,-1,36,.,.
COc1cc(NC(=O)CSc2nc3[nH]ncc3c(=O)n2-c2ccc(Cl)cc2)cc(OC)c1,15,16,-1,.,1,59*,25,.
